Screening results as filed in PubChem.
Cruzain inh noDet: blocks cruzain activity in detergent-free assay; 200,000 compounds, 2.3% hits; AID 1476; Potency, µM, for inactives: max response, negative = inhibition, most hits filed as inhibitors; purified cruzain, Z-FR-AMC fluorescence, no detergent; P25779;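 note: plate controls were enzyme without inhibitor for no effect and buffer without enzyme for full effect; nearly all actives have a fitted effect of over 40% in size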
Target sequence (P25779 123-467 limits assumed): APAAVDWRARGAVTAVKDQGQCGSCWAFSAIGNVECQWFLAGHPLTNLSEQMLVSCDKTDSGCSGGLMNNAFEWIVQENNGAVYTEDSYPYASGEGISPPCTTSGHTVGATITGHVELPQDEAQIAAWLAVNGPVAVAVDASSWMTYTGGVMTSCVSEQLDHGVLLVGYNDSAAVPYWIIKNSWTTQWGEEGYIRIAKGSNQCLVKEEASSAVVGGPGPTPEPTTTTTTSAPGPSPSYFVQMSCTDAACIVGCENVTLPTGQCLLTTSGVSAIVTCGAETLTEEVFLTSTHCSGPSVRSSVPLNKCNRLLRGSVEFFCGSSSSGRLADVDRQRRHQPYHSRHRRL
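Purified cruzain at 1.5 nM, pre-incubated 15 min with compound at room temperature in 100 mM sodium acetate pH 5.5, 5 mM DTT, 0.00005% Triton X-100. Reaction started with 2 uM Z-FR-AMC; AMC fluorescence increase over 60 s gives rate.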
Cruzain inh Det: blocks cruzain activity in presence of Triton detergent. P25779. purified cruzain, Z-FR-AMC fluorescence, 0.01% Triton. Potency, µM, for the others: max response, negative = inhibition, hits mostly inhibitors. 200,000 compounds, 0.43% hits. AID 1478;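 note: plate controls were neutral wells for no effect and buffer without enzyme for full effect; nearly all actives have a fitted effect of over 40% in size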
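Read-out: AMC fluorescence (360 nm excitation, 450 nm emission), four reads over 2 min, first-to-third difference used. Conditions: cruzain 1.5 nM, Z-FR-AMC 2 uM, pH 5.5 acetate, 5 mM DTT, 0.01% Triton X-100.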
An asterisk follows results filed as active; ? = inconclusive. Rows were chosen to be rich in hits. Some 2.4% of all compounds tested hit in one or more screens of this group. Calls come from the whole dose curve; as a rule, active = well fitted curve in the direction sought with a large enough effect; inconclusive = small, poorly fitted or top-dose-only effect, or another doubt; inactive = no such curve, though single readings can be large; an effect the other way counts as inactive or inconclusive. Potency is the fitted concentration of half-maximal effect.

SMILES	Cruzain inh noDet	Cruzain inh Det
O=C(Nc1ccc2nc(-c3ccco3)c(-c3ccco3)nc2c1)N1CCCCCC1	2µM*	14.1µM*
CC(=O)[O-].CC(=O)[O-].O.O.[Cd+2]	-19.5%	5.9%
Cc1ccc(-c2csc(NC(=S)NC(=O)/C=C/c3ccco3)n2)cc1	?	1.3%
O=C(COC(=O)Cc1ccc(S(=O)(=O)N2CCCCC2)s1)Nc1ccc2c(c1)OCO2	10µM*	-9.7%
CS(=O)(=O)N1CCc2cc(-c3csc(NC(=O)C(c4ccccc4)c4ccccc4)n3)ccc21	7.94µM*	1.7%
CCCCOc1ccc(C(=O)N(Cc2ccc(C(C)C)cc2)C2CCS(=O)(=O)C2)cc1 (stereo not drawn)	?	-11.4%
O=c1c2ccccc2c2ccccc2c(=O)n1-c1cc2c3ccccc3ccc2c2ccccc12	-25.1%	-18.1%
COc1cc(Nc2nc3c(S(=O)(=O)c4ccccc4)nnn3c3ccc(Cl)cc23)cc(OC)c1	0.8%	0.5%
COc1cccc(/C=N/NC(=O)c2ccc(-c3ccccc3)cc2)c1O	15.8µM*	1.0%
COc1ccc(NC(=O)CSc2nnc(N)s2)cc1	-3.0%	-0.2%
CCOC(=O)c1[nH]c(C)c(CCC(=O)NCc2ccccc2Cl)c1C	4.3%	0.7%
NC(=O)c1ccc[n+]([C@@H]2OC(COP(=O)([O-])OP(=O)(O)OCC3OC(n4cnc5c(N)ncnc54)C(OP(=O)(O)O)C3O)C(O)C2O)c1 (stereo partly drawn)	-12.6%	5.0%
Cc1cc(=O)oc2cc(OCC(=O)NCCc3nc4ccccc4[nH]3)ccc12	2.51µM*	12.6µM*
COc1ccc(-n2c(=O)c3sc4ccccc4c3n(C)c2=O)cc1	-4.3%	-0.4%
Oc1csc(Cc2nc(-c3ccc4ccccc4c3)cs2)n1	?	-4.4%
Cc1ccc(-n2nc(C)c3c(C)cc(=O)n(CC(=O)N4CCCc5ccccc54)c32)cc1	2.6%	-0.4%
O=C(CSc1nc2c(oc3ccccc32)c(=O)n1-c1ccccc1)Nc1ccccc1F	-27.2%	-3.2%
COc1ccc(/C=N/NC(N)=S)cc1OC(=O)c1cccc2ccccc12	25.1µM*	1.2%
CNc1oc(-c2ccccc2)nc1C#N	29.5%	-9.1%
CC(CNC(=O)C(C)(C)C)NC(=O)C(C)(C)C (stereo not drawn)	5.01µM*	-2.6%
CC(OC(=O)c1ccccc1Br)C(=O)Nc1nc(-c2cccc([N+](=O)[O-])c2)cs1 (stereo not drawn)	?	0.1%
COc1ccc(CNC(=O)c2oc3c(c2C)-c2nn(Cc4ccc(Cl)cc4)cc2CC3)cc1	-4.7%	-3.3%
CCOc1ccccc1-n1nnc(-c2nsc(NC(=O)c3ccc(C)cc3)n2)c1C	3.5%	1.5%
Cc1ccc(S(=O)(=O)N2Cc3ccccc3CC2C(=O)Nc2ccc3c(c2)OCO3)cc1 (stereo not drawn)	?	-2.7%
Cc1ccc(/C=N/N2CCN(Cc3cccc4ccccc34)CC2)s1	10µM*	0.3%
SMILES	Cruzain inh noDet	Cruzain inh Det
N=C1[C@@H](O)[C@]2(I)c3ccccc3N3C(=N)[C@H](O)[C@@H]4c5ccccc5N1[C@@H]4[C@@H]32	-1.2%	-3.0%
O=C(CSc1nc2ccccc2[nH]1)c1ccc(Cl)s1	10µM*	-4.2%
O=C(CNC(=O)c1ccco1)OC(C(=O)c1ccccc1)c1ccccc1 (stereo not drawn)	7.94µM*	6.31µM*
Cc1ccccc1-c1noc(-c2ccc(N3CCN(C)CC3)c([N+](=O)[O-])c2)n1	?	-4.2%
O=C(CNC(=O)c1ccc(Cl)cc1Cl)OCc1nc2ccccc2s1	3.98µM*	7.94µM*
Cc1ccc(NC(=O)Cn2c(=O)ccc3cc(S(=O)(=O)N4CCCC4)ccc32)cc1N(C)C	?	0.0%
O=C(/C=C/c1ccccc1)NC(=S)Nc1ccc2c3c(cccc13)CC2	12.6µM*	-6.1%
Cc1ccc(/C(N)=N/OC(=O)c2cc(-c3ccccc3)nc3ccccc23)cc1	-16.6%	-3.3%
CCCOc1ccc(/C=C/C(=O)Nc2ccc([N+](=O)[O-])cc2C)cc1OC	5.9%	7.6%
CCc1ccc(NC(=O)CO/N=C(\C)c2cc3ccccc3o2)cc1	-8.9%	-9.0%
Cc1c(C(=O)Nc2cccc(-c3nc4ccccc4s3)c2)oc2ccc(F)cc12	-0.2%	-0.1%
CCOc1ccccc1NC(=O)Cn1c(=O)nc(-c2ccccc2F)c2cc(Cl)ccc21	-1.6%	0.2%
Cc1c(C(=O)Nc2cccc(-c3nc4ccccc4s3)c2)oc2ccccc12	4.6%	-1.0%
O=C1N/C(=C/c2cccn2-c2ccc(F)cc2)C(=O)N1Cc1ccccc1F	?	-10.9%
CCc1cccc(C)c1NC(=O)c1cc(S(=O)(=O)N2CCCCCC2)cn1C	-4.5%	-1.3%
CN(C)c1ccc(/C=C/C=C2/SC(=S)N(c3ccccc3)C2=O)cc1	7.94µM*	-2.9%
CCc1ccc(Cn2c(CNS(=O)(=O)c3ccc(Cl)s3)nc3cccnc32)cc1	-1.5%	-3.1%
COc1cccc(-c2csc(N3CCN(S(=O)(=O)c4ccc(F)cc4)CC3)n2)c1	25.1µM*	-0.3%
COc1cccc(-c2cc(C(=O)Nc3ccc4c(c3)OCCO4)c3ccccc3n2)c1	?	-7.3%
O=C(CCn1cnc2ccccc2c1=O)Nc1nc(-c2ccc(Br)cc2)cs1	25.1µM*	6.3%
Cc1ccc2c(=O)cc(C(=O)Nc3sc4c(c3C(=O)NCc3ccco3)CCCC4)oc2c1C	-7.0%	-2.2%
CC(=O)Nc1ccc(NC(=O)c2cc3sccc3n2Cc2ccc(Cl)cc2)cc1	?	-1.1%
O=C(CSc1cn(CC(=O)N2CCCCC2)c2ccccc12)NCc1ccc(F)cc1	6.8%	-3.9%
Cc1ccc(NC(=O)CN2C(=O)CCc3cc(S(=O)(=O)N4CCCCC4)ccc32)cc1N(C)C	16.2%	-3.2%
Cc1cccc(NC(=O)CN2C(=O)N/C(=C/c3cc(C)n(C(C)C)c3C)C2=O)c1	-20.4%	-3.5%
SMILES	Cruzain inh noDet	Cruzain inh Det
COC(=O)c1cccc(NC(=O)N(C)CCc2c(C)nn(C)c2C)c1	-5.3%	-0.4%
O=C(Nc1nc2c(s1)CCCC2)c1cc(-c2ccccc2)nc2ccccc12	20µM*	-6.1%
O=C(N=Nc1c(O)[nH]c2ccccc12)c1cccc(S(=O)(=O)N2CCCCC2)c1	-16.5%	3.5%
O=C(CCCn1c(=O)c2cccn2c2ccc(F)cc21)NCCc1ccccc1	-11.2%	-1.2%
CCn1cc2nc(SCC(=O)Nc3cc(OC)cc(OC)c3)n(Cc3ccc(Cl)cc3)c(=O)c2n1	11.4%	-6.4%
c1cc2c(cc1Nc1nc(-c3ccc4c(c3)OCO4)cs1)OCCO2	10µM*	0.4%
Nc1nnc(SCCCC(=O)c2ccccc2)s1	2.4%	-0.3%
COc1ccc(C2/C=C\CC(NC(=O)OCC3c4ccccc4-c4ccccc43)CC(=O)N2Cc2ccccc2F)cc1 (stereo not drawn)	12.6µM*	0.8%
COc1ccc(CNC(=O)CSc2ncc(S(=O)(=O)c3ccc(Br)cc3)c(=O)[nH]2)cc1	?	-8.5%
COc1ccc(CNC(=O)CN2C(=O)C3CCCN3c3ncc(Cl)cc32)cc1 (stereo not drawn)	-26.3%	-3.1%
Cc1ccc(-c2csc(NC(=S)NC(=O)c3cc4ccccc4o3)n2)cc1	6.31µM*	-0.1%
COc1cccc(C(=O)N2CCc3cc(OC)c(OC)cc3C2COc2ccc3c(C)cc(=O)oc3c2)c1 (stereo not drawn)	-5.8%	6.1%
CCCCCc1c2c(cc(O)c1C(=O)O)OC(=O)c1cc(C(=O)CCCC)c(OC)cc1O2	?	17.8µM*
CC1Cc2nc(SCC(=O)Nc3ccc4c(c3)OCO4)n(Cc3ccccc3)c(=O)c2S1 (stereo not drawn)	31.6µM*	-2.1%
